Test results published in PubChem BioAssay AID432 (Sanford-Burnham Center for Chemical Genomics, 2006).
Screen size: about 64,000 compounds; about 15 (0.02%) were called active. No rule for the calls is given here. A selection follows. Measured potencies and affinities stand elsewhere.

Biological target: Bcl-2-related protein A1 (Mus musculus) (UniProt Q07440)
Assay: Bfl-1 inhibitors, primary screen, biochemical, fluorescence polarization, FITC-Bid, mouse (AID 432)
Details: FITC-Bid BH3 peptide fluorescence polarization displacement; at 20 µM; active compounds read high

Sequence of Bcl-2-related protein A1 (Mus musculus) (Q07440 whole entry, looked up): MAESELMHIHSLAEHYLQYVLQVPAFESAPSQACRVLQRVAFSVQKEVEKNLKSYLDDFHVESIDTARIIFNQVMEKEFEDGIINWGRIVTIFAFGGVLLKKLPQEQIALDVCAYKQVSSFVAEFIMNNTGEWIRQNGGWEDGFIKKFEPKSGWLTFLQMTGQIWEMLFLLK

displacement, inactive:
O=C(CN1C(=O)CC(c2ccco2)Sc2ccccc21)NCC1CCCO1 (stereo unspecified) -4.3%, CCCN1CCN(C(=O)Cn2cccc2C(=O)c2ccccc2)CC1 -2.4%, COC(=O)CCC(=O)Nc1ccc(NC(C)=O)cc1 0.3%, COc1ccc(S(=O)(=O)n2nc(-c3cc(OC)c(OC)c(OC)c3)cc2N)cc1OC 3.4%, COc1ccc(OC)c(S(=O)(=O)n2nc(-c3ccccc3)cc2N)c1 -0.3%, CC(C)(C)Sc1nc(O)cc(=O)[nH]1 -4.4%, CN(c1ccccc1)S(=O)(=O)c1cc(C(=O)N2CCN(c3ccccn3)CC2)ccc1Cl -4.6%, CC1CN(C(=O)c2ccc(C(=O)c3ccccc3)cc2)CC(C)O1 (stereo unspecified) -0.8%, O=C1CC2CS(=O)(=O)CC2N1C1CCCCC1 (stereo unspecified) 2%, CCN(CC)S(=O)(=O)c1ccc(Cl)c(C(=O)NCC2CCCO2)c1 (stereo unspecified) -6.5%, COc1cc(OC)cc(-c2nc(-c3cc4cc(C)ccc4nc3OC)no2)c1 -2%, COc1cccc(-c2nc(-c3ccccc3)no2)c1 -9.1%, COc1nc(-c2ccccc2)ccc1-c1noc(-c2ccc(F)cc2)n1 -1.8%, COc1ccc(-c2ccc(-c3noc(-c4ccccc4)n3)c(OC)n2)cc1 -44.4%, COCCNC(=O)C(c1ccccc1)N(Cc1cccs1)C(=O)Cn1nnc2ccccc21 (stereo unspecified) 4.1%, CCCCCOc1ccc(C(=O)NC(CCC)C(=O)O)cc1 (stereo unspecified) 0.1%, CCCn1nnc(NCc2ccc(OCc3cccs3)c(OC)c2)n1 1.2%, CCCNC(=O)Nc1cc(C)on1 -15.6%, N#Cc1cc2c(nc1SCC1COc3ccccc3O1)CCC2 (stereo unspecified) -4.2%, O=C(CC(c1ccccc1O)N1CCCCC1)N1CCCCC1 (stereo unspecified) -9.2%, COc1ccccc1-n1cnnc1SC1CCOC1=O (stereo unspecified) -0.5%, O=C(CSc1nnnn1C1CCCCC1)Nc1cccc(NC(=O)c2ccco2)c1 6.6%, Cc1c(C(=O)NCc2cccnc2)oc2c1C(=O)CC(C)(C)C2 -2.3%, CCCc1[nH]nc2c1C(CCc1ccccc1)C(C#N)=C(N)O2 (stereo unspecified) -3.6%, Cc1nc(SCC(=O)NCC2CCCO2)c2oc3ccccc3c2n1 (stereo unspecified) -3.4%, CC(C)(O)c1nnn(-c2ccccc2)c1C(F)(F)F -3%, COc1cccc(CNCC(=O)N2C(C)CCCC2C)c1 (stereo unspecified) -0.5%, CNC(=O)c1cc2ccc(OC)cc2oc1=O -6.1%, O=C1CCc2cc(S(=O)(=O)N3CCC(C(=O)NC4CCCc5ccccc54)CC3)ccc2N1 (stereo unspecified) -5.6%, Cc1csc(-c2cnn(-c3ccccc3)c2NC(=O)c2ccccc2)n1 -3.3%, COc1cccc(-c2nn(C)c3sc(C(=O)NCc4ccccn4)cc23)c1 3.4%, COC(=O)c1ccc(NC(=O)C2C3C=CC(O3)C2C(=O)O)cc1 (stereo unspecified) 1.3%, Cc1cccc(-n2c(SCC(=O)N3CCCC3)nnc2-c2ccccn2)c1C -5.2%, CCC/C(O)=C1\C(=O)CC(C)(C)CC1=NCCO 2.8%, O=S(=O)(c1ccc(Br)s1)n1cccn1 -3.1%, O=C(Nc1nncs1)C1COc2ccccc2O1 (stereo unspecified) -5%, O=C(NC(NCCCN1CCOCC1)(C(F)(F)F)C(F)(F)F)C1CCCCC1 -1.1%, Cc1nc(NCCN2CCOCC2)c2nnn(Cc3c(F)cccc3Cl)c2n1 -1.3%, CCOC(=O)/C(C#N)=C(\N)C(C)C(=O)Nc1ccccn1 (stereo unspecified) -3.2%, CCOC(=O)CNC(=O)CSc1nc2cccnc2n1C1CCCCC1 -8.1%, Cn1c(NC(=O)c2cc(Br)ccc2Cl)cc(=O)n(C)c1=O -6.3%
